Screens: PubChem BioAssay, Broad Institute
Rows were chosen to be rich in hits. Some 2.2% of all compounds tested hit in one or more screens of this group.
TRPM1 prom inh: MITF TRPM1 promoter inhibition in SK-MEL-5 cells | inhibition, % at 12.5 µM | 0.83% of 330,000 active | SK-MEL-5 TRPM1 promoter luciferase, 24 h;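 active = mean inhibition across replicates of 60% or more, whatever share of single replicates reaches that level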
Shn3 3UTR inh: inhibitors of Schnurri-3 3'UTR reporter in osteoblasts; 0.52% of 360,000 active; inhibition, % at 12.5 µM; AID 588674; Clone20 osteoblast Shn3 3'UTR firefly luciferase, 24 h;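 active = mean inhibition of at least 75% with every replicate also reaching 75%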;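 note: 0% = median of neutral control wells and 100% = pilot-screen positive control compound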
LMP1 NFkB inh: reduces LMP1-driven NF-kappaB luciferase signal. inhibition, % at 12.5 µM. AID 504558. LMP1-induced NF-kappaB luciferase reporter cells, luminescence. 0.69% of 350,000 active; in the data active = inhibition above about 41%;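 note: 0% = neutral control wells and 100% = reference inhibitor control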
LGR2 antag: Drosophila LGR2 receptor signaling inhibition; HEK293 LGR2, CRE-luciferase, bursicon-stimulated, 4 h; inhibition, % at 9.99 µM; 0.35% of 380,000 active; AID 720647;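 active = drop in luminescence signal, shown as inhibition above about 50% in the replicate tests, limit read from the data, passing the limit was not always enough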;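 note: agonist challenge used bursicon conditioned medium at about half maximal strength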
EWS-Fli block: EWS/Fli transcriptional activity inhibition; A673 NR0B1-luciferase reporter, viability-normalised; inhibition, % at 12.6 µM; AID 651661; 0.67% of 350,000 active;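 active = mean inhibition of at least 50% after viability correction, with every replicate also passing that limit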;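 note: firefly luciferase signal divided by Alamar Blue viability fluorescence both relative to DMSO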
PAX8 inh HTS: PAX8 transcriptional activity inhibition; inhibition, % at 12.6 µM; RMG-I TPO-luciferase reporter, SteadyGlo, 24 h; AID 652154; 1.2% of 360,000 active;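 active = mean replicate inhibition at least 60% with every replicate also reaching 60%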;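 note: luciferase light reporting Pax8 driven TPO promoter activity; plate controls were median of neutral control wells for no effect and mitoxantrone controls for full effect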
DNA binder FP: small molecule DNA binding by fluorescence polarization. salmon sperm DNA acridine orange fluorescence polarization. AID 720586. 2% of 640 active. shares compounds with EWS-Fli block. AC35, µM (highest dose often 68 µM), for inactives: top-dose activity change, negative = DNA binding;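 active = fitted curve reaches a 35% signal fall AC35 below twice the sample's top valid tested dose, actives reach about 48 µM in these data; inactive = the rest, including activity in the rising direction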;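 note: lower polarization ratio signals compound binding to DNA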
* hit, by the source's call; ? = inconclusive; . = no result shown.

SMILES	TRPM1 prom inh	Shn3 3UTR inh	LMP1 NFkB inh	LGR2 antag	EWS-Fli block	PAX8 inh HTS	DNA binder FP
CCCC(=O)N1CCC2(CC1)CN(C(=O)CC)[C@H](CO)c1c2c2ccc(OC)cc2n1C	.	.	.	-9	5	.	.
Cc1csc(NC(=O)CCc2c(C)nc3cc(-c4ccc(Cl)cc4)nn3c2C)n1	54	59	27	-74	56*	11	-8%
CCN(Cc1ccccc1)c1ccc(/C=N/N=C(N)N)cc1	64*	83	-10	62*	57*	.	-12%
O=C(C[C@H]1CC[C@@H]2[C@H](COC[C@@H](O)CN2Cc2ccc3c(c2)OCO3)O1)Nc1ccc(-c2ccccc2)cc1	.	.	.	18	9	52	.
Cc1ccc(C)c(S(=O)(=O)N2CCCC2CNC(=O)C(=O)Nc2ccccc2)c1 (stereo unspecified)	.	12	-10	11	3	-18	.
COCC#Cc1ccc2c(c1)O[C@H](CN(C)Cc1ccccn1)[C@@H](C)CN([C@H](C)CO)S2(=O)=O	.	.	.	-20	2	3	.
Cc1c(C=NNc2ccccc2)[nH]c(=O)[nH]c1=O	-8	3	-3	7	17	-27	.
CCCC#Cc1ccc([C@@H]2[C@H](CO)N3C(=O)CN(C(=O)c4ccccn4)C[C@@H]23)cc1	.	.	.	4	-5	.	.
COc1cc(Cl)ccc1OCc1cc(C(=O)NCC(C)c2ccccc2)no1 (stereo unspecified)	-5	-12	-5	-7	3	-20	.
CO[C@H]1CN(C)C(=O)c2cc(NC(=O)c3ccc(Oc4ccccc4)cc3)ccc2OC[C@H](C)NC[C@@H]1C	.	.	.	9	58*	36	-18%
COc1c(Cl)cnn(-c2ccc(C)cc2)c1=O	-7	-10	4	-10	11	.	.
CCn1c2ccccc2c2cc([N+](=O)[O-])ccc21	8	11	-3	-23	8	14	.
CCN1C/C(=C/c2ccc(OC)c(O)c2)C(=O)/C(=C/c2ccc(OC)c(O)c2)C1	21	-20	0	32	53*	18	1%
CO[C@@H]1CN(C)C(=O)c2ccc(NC(=O)c3cnccn3)cc2OC[C@@H](C)N(CC2CC2)C[C@@H]1C	.	.	.	30	-10	.	.
C[C@H](CO)N1C[C@H](C)[C@H](CN(C)Cc2ccc(C(=O)Nc3ccccc3N)cc2)Oc2c(cccc2N(C)C)C1=O	.	.	.	-7	54*	9	4%
CCN1C(=O)[C@H]2[C@@H](c3ccc(-c4ccc(Cl)c(Cl)c4)cc3)N3CCCC[C@@]3(C(=O)OC)[C@H]2C1=O	-2	10	6	25	12	-2	.
CCC(=O)NC(c1ccc(OC)c(OC)c1)c1cc(Cl)c2cccnc2c1O (stereo unspecified)	40	?	-7	.	20	56	.
C[C@@H]1CN([C@H](C)CO)C(=O)c2c(c3ccccc3n2C)-c2ccccc2CO[C@@H]1CN(C)S(=O)(=O)c1cccc(F)c1	.	.	.	-1	-9	-45	.
Cc1cc(C(=O)NNC(=O)c2ccc(S(=O)(=O)N(C)C)cc2)c(C)o1	8	0	-10	15	74*	19	-2%
Cc1nc2cc(-c3ccc(Cl)cc3)nn2c(C)c1CCC(=O)NC(C)c1ccc2c(c1)OCCO2 (stereo unspecified)	53	68	12	-31	57*	29	1%
CCOc1cc(/C=N/Nc2cc(C)nc(-n3nc(C)cc3C)n2)ccc1O	?	?	70*	5	53*	32	-14%
C[C@H](CO)N1C[C@H](C)[C@H](CN(C)Cc2ccc(C(=O)Nc3ccccc3N)cc2)Oc2ccc(N(C)C)cc2C1=O	.	.	.	-18	65*	76*	3%
Cc1ccc(-c2ccc3c(c2)O[C@@H](CN(C)CC2CCCC2)[C@H](C)CN([C@@H](C)CO)S3(=O)=O)cc1	.	.	.	-5	20	.	.
